Results filed as inconclusive are left out. Active and inactive are the calls of the source. The call rests on the fitted dose curve; in most records, active means well fitted curve in the direction sought with a large enough effect; inconclusive means small, poorly fitted or top-dose-only effect, or another doubt; inactive means no such curve, though single readings can be large; an effect the other way counts as inactive or inconclusive.
Experiments:
[1] = Cell Viability - H-4-II-E (AID 543); settings: H-4-II-E rat hepatoma viability; series mostly up to 92.2 µM; further: on the % scale 0 is the no-effect control and ±100 the full control effect; nearly all actives have a fitted effect of over 35% in size
In short: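 Rat hepatoma H-4-II-E cells (1500/well) were plated, incubated 5 hr at 37 °C, then exposed to compounds for 40 hr at 37 °C. Cellular ATP was read by CellTiter-Glo luminescence; AC50 came from Hill-equation fits of concentration-response data.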

[2] = Cell Viability - Renal Proximal Tubule (AID 545); settings: renal proximal tubule cells viability, primary cells of rat origin; series mostly up to 91.7 µM; further: nearly all actives have a fitted effect of over 40% in size
In short: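 Cytotoxicity is scored as a concentration-dependent drop in cellular ATP in primary rat renal proximal tubule cells exposed for 40 hr. AC50 derives from Hill modelling.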

[3] = Cell Viability - Mesenchymal (AID 546); settings: mesenchymal cells viability, qHTS; series mostly up to 91.7 µM;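 further: cells exposed to compound for 40 hours before reading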
In short: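 Normal human renal glomerulus-derived kidney mesenchymal cells, 1000 per well in complete medium, were treated with compounds for 40 hr at 37 °C. Viability was read as intracellular ATP by CellTiter-Glo luminescence; AC50 values came from Hill-equation fits of qHTS concentration-response data.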

[4] = Cellular Toxicity (caspase-3) HepG2 (AID 654); settings: HepG2 caspase-3 activation, luminescence; series mostly up to 92.2 µM;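 further: cells exposed to compound for 16 hours before reading; 0% = DMSO alone and 100% = caspase signal from 100 µM tamoxifen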
In short: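 HepG2 cells (1500/well) in complete medium were treated with compounds for 16 hr at 37 °C. Caspase-3/7 activity was then read as luminescence from peptide-aminoluciferin cleavage. AC50 came from Hill fits, normalized to DMSO and 100 uM tamoxifen.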

[5] = Cellular Toxicity (caspase-3) Jurkat (AID 655); settings: Jurkat caspase-3 activation, luminescence; caspase-3 activation: at 92.2 µM (top of the series), DMSO = 0%, tamoxifen = 100%;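 further: cells exposed to compound for 16 h at 37 °C before reading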
In short: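 Caspase 3/7 activation is scored as increased luminescence in Jurkat cells cultured with compound for 16 hours in complete medium. AC50 values come from Hill fits of qHTS concentration-response data normalized to DMSO and 100 uM tamoxifen controls.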

[6] = Cellular Toxicity (caspase-3) HUV-EC-C (AID 656); settings: HUV-EC-C cells, caspase-3 activation (apoptosis), vehicle = 0, 100 µM tamoxifen = 100%; series mostly up to 92.2 µM;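 further: cells exposed to compound for 16 h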
In short: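 Read-out: luminescence proportional to caspase 3/7 activity, measured 20 min after adding Caspase-Glo 3/7 reagent. Cells (HUV-EC-C) had received compound for 16 hr at 37°C. Increases relative to DMSO and 100 uM tamoxifen gave concentration-response AC50 values.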

[7] = Cellular Toxicity (caspase-3) SHSY5Y (AID 657); settings: SH-SY5Y caspase-3 activation, DMSO zero, 10 µM staurosporine = 100%; series mostly up to 91.7 µM;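 further: cells exposed to compound for 16 hours at 37 °C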
In short: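 Cells plated and incubated 5 h at 37 °C, dosed over a concentration range, incubated 16 h, then given Caspase-Glo 3/7 reagent for 1 h at room temperature before luminescence reading. Staurosporine (10 uM) defined full stimulation.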

[8] = Cellular Toxicity (caspase-3) BJ (AID 658); settings: BJ fibroblasts, luminescence, normalized: DMSO 0%, staurosporine 100%; series mostly up to 91.7 µM
In short: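 Luminescent aminoluciferin-substrate cleavage reports caspase 3/7 activity in normal human BJ fibroblasts after 16 hr compound exposure at 37 °C. Normalized to DMSO (basal) and 10 uM staurosporine (100%); AC50 from Hill fit of concentration-response.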

[9] = Cellular Toxicity (caspase-3) MRC-5 (AID 659); settings: MRC-5 cells, luminescence, normalized: DMSO 0%, 10 µM staurosporine 100%; series mostly up to 91.7 µM;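 further: cells exposed to compound for 16 h at 37 °C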
In short: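 Luminescence from caspase-cleaved aminoluciferin substrate (Caspase-Glo 3/7, 1 hr RT) reports caspase 3/7 activity in MRC-5 lung fibroblasts after 16 hr compound exposure. Normalized to DMSO basal and 10 uM staurosporine as 100%; AC50 from Hill fits.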

[10] = Cell Viability - SH-SY5Y (AID 544); settings: SH-SY5Y neuroblastoma cell viability; viability change, negative = cytotoxic: at 92.2 µM (top of the series); further: nearly all actives have a fitted effect of over 55% in size
In short: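 Human neuroblastoma SH-SY5Y cells (1500/well) in complete medium were exposed to compounds for 40 hr at 37 °C; intracellular ATP was then quantified by CellTiter-Glo luminescence after 20 min at room temperature. AC50 came from Hill-equation concentration-response fits.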

O=c1[nH][nH]c(=O)c2cc([N+](=O)[O-])ccc12
inactive: Potency [1] | Potency [2] | Potency [3] | Potency [4] | caspase-3 activation [5] -0.126% | outcome [6] | outcome [7] | outcome [8] | outcome [9]

NS(=O)(=O)O
inactive: Potency [1] | Potency [2] | Potency [3] | Potency [4] | caspase-3 activation [5] 0.859% | outcome [6] | outcome [7] | outcome [8] | outcome [9]

CCCOCC(C)O (stereo unspecified)
inactive: Potency [1] | Potency [2] | Potency [3] | Potency [4] | caspase-3 activation [5] 3.45% | outcome [6] | outcome [7] | outcome [8] | outcome [9]

CNc1ccccc1
inactive: Potency [1] | Potency [2] | Potency [3] | Potency [4] | caspase-3 activation [5] 1.08% | outcome [6] | outcome [7] | outcome [8] | outcome [9]

Cc1c(C(=O)O)cccc1[N+](=O)[O-]
inactive: Potency [1] | Potency [2] | Potency [3] | Potency [4] | caspase-3 activation [5] 1.11% | outcome [6] | outcome [7] | outcome [8] | outcome [9]

O=[N+]([O-])c1ccccc1CCO
inactive: Potency [1] | Potency [2] | Potency [3] | Potency [4] | caspase-3 activation [5] 0.961% | outcome [6] | outcome [7] | outcome [8] | outcome [9]

CC1(N)CCC(C(C)(C)N)CC1 (stereo unspecified)
inactive: Potency [1] | Potency [2] | Potency [3] | Potency [4] | caspase-3 activation [5] 1.23% | outcome [6] | outcome [7] | outcome [8] | outcome [9]

CC(=O)CC(C)C
inactive: Potency [1] | Potency [2] | Potency [3] | Potency [4] | caspase-3 activation [5] -2.68% | outcome [6] | outcome [7] | outcome [8] | outcome [9]

COC(=O)c1ccccc1
inactive: Potency [1] | Potency [2] | Potency [3] | Potency [4] | caspase-3 activation [5] 2.94% | outcome [6] | outcome [7] | outcome [8] | outcome [9]

C=Cc1ccccn1
inactive: Potency [1] | Potency [2] | Potency [3] | Potency [4] | caspase-3 activation [5] 0.756% | outcome [6] | outcome [7] | outcome [8] | outcome [9]

Nc1nc(-c2ccccc2)cs1
inactive: Potency [1] | Potency [2] | Potency [3] | Potency [4] | caspase-3 activation [5] -3.96% | outcome [6] | outcome [7] | outcome [8] | outcome [9]

C[C@@H]1CC2(OC[C@]3(C)O[C@H]23)O[C@H]2C[C@@]3(C)[C@@H]4CC[C@H]5C(C)(C)C(O[C@@H]6OC[C@@H](O)[C@H](O)[C@H]6O)CC[C@@]56C[C@@]46CC[C@]3(C)[C@@H]12 (stereo partly specified)
inactive: Potency [1] | Potency [2] | Potency [3] | Potency [4] | caspase-3 activation [5] 2.9% | outcome [6] | outcome [7] | outcome [8] | outcome [9]

NC(=O)CCCCC(N)=O
inactive: Potency [1] | Potency [2] | Potency [3] | Potency [4] | caspase-3 activation [5] 2.15% | outcome [6] | outcome [7] | outcome [8] | outcome [9]

CC(=O)OCCC(C)C
inactive: Potency [1] | Potency [2] | Potency [3] | Potency [4] | caspase-3 activation [5] 0.836% | outcome [6] | outcome [7] | outcome [8] | outcome [9]

Cc1ccc2c(c1[N+](=O)[O-])C(=O)c1ccccc1C2=O
inactive: Potency [1] | Potency [2] | Potency [3] | Potency [4] | caspase-3 activation [5] -1.22% | outcome [6] | outcome [7] | outcome [8] | outcome [9]

CC(C)c1ccccc1
inactive: Potency [1] | Potency [2] | Potency [3] | Potency [4] | outcome [6] | outcome [7] | outcome [8] | outcome [9]

CCNS(=O)(=O)c1ccc(C)cc1
inactive: Potency [1] | Potency [2] | Potency [3] | Potency [4] | caspase-3 activation [5] 2.46% | outcome [6] | outcome [7] | outcome [8] | outcome [9]

O=C(O)c1ccc(Cl)cc1Cl
inactive: Potency [1] | Potency [2] | Potency [3] | Potency [4] | caspase-3 activation [5] -1.11% | outcome [6] | outcome [7] | outcome [8] | outcome [9]

CCC1CO1 (stereo unspecified)
inactive: Potency [1] | Potency [2] | Potency [3] | Potency [4] | caspase-3 activation [5] 1.29% | outcome [6] | outcome [7] | outcome [8] | outcome [9]

Cc1c(N)cccc1[N+](=O)[O-]
inactive: Potency [1] | Potency [2] | Potency [3] | Potency [4] | caspase-3 activation [5] 2.77% | outcome [6] | outcome [7] | outcome [8] | outcome [9]

Nc1cccc(S(=O)(=O)O)c1
inactive: Potency [1] | Potency [2] | Potency [3] | Potency [4] | caspase-3 activation [5] -0.29% | outcome [6] | outcome [7] | outcome [8] | outcome [9]

O=C1NC(=O)c2cc([N+](=O)[O-])ccc21
inactive: Potency [1] | Potency [2] | Potency [3] | Potency [4] | caspase-3 activation [5] 0.91% | outcome [6] | outcome [7] | outcome [8] | outcome [9]

Cc1cc(C)c(N)cc1C
inactive: Potency [1] | Potency [2] | Potency [3] | Potency [4] | caspase-3 activation [5] -1.78% | outcome [6] | outcome [7] | outcome [8] | outcome [9]

COC(=O)CCC(=O)OC
inactive: Potency [1] | Potency [2] | Potency [3] | Potency [4] | caspase-3 activation [5] 1.38% | outcome [6] | outcome [7] | outcome [8] | outcome [9]

C1COC1
inactive: Potency [1] | Potency [2] | Potency [3] | Potency [4] | caspase-3 activation [5] -0.0782% | outcome [6] | outcome [7] | outcome [8] | outcome [9]

Cc1ccc2oc(=O)ccc2c1
inactive: Potency [1] | Potency [2] | Potency [3] | Potency [4] | caspase-3 activation [5] 0.624% | outcome [6] | outcome [7] | outcome [8] | outcome [9]

NC(=O)/N=N/C(N)=O
inactive: Potency [1] | Potency [2] | Potency [3] | Potency [4] | caspase-3 activation [5] -2.04% | outcome [6] | outcome [7] | outcome [8] | outcome [9]

CC(=C/C=C/C(C)=C/C=C/C=C(C)/C=C/C=C(C)/C=C/C(=O)O)/C=C/C(=O)O
inactive: Potency [1] | Potency [2] | Potency [3] | Potency [4] | caspase-3 activation [5] -0.472% | outcome [6] | outcome [7] | outcome [8] | outcome [9]

CCCOCC(C)OCC(C)O (stereo unspecified)
inactive: Potency [1] | Potency [2] | Potency [3] | Potency [4] | caspase-3 activation [5] -2.41% | outcome [6] | outcome [7] | outcome [8] | outcome [9]

CCNc1cc(O)ccc1C
inactive: Potency [1] | Potency [2] | Potency [3] | Potency [4] | caspase-3 activation [5] 0.87% | outcome [6] | outcome [7] | outcome [8] | outcome [9]

N#CCc1ccccc1[N+](=O)[O-]
inactive: Potency [2] | Potency [3] | Potency [4] | outcome [6] | outcome [7] | outcome [8]

O=C1C=CCCC1
inactive: Potency [1] | Potency [2] | Potency [3] | Potency [4] | caspase-3 activation [5] -0.0925% | outcome [6] | outcome [7] | outcome [8] | outcome [9]

COc1ccc(N=[N+]([O-])c2ccc(OC)cc2)cc1
inactive: Potency [10] | Potency [2] | Potency [3] | Potency [4] | caspase-3 activation [5] -8.89% | outcome [6] | outcome [7] | outcome [8] | outcome [9]

COc1ccc(OC)cc1
inactive: Potency [1] | Potency [2] | Potency [3] | Potency [4] | caspase-3 activation [5] 0.323% | outcome [6] | outcome [7] | outcome [8] | outcome [9]

O=[N+]([O-])c1cc(C(F)(F)F)ccc1Cl
inactive: Potency [1] | Potency [2] | Potency [3] | Potency [4] | caspase-3 activation [5] 0.364% | outcome [6] | outcome [7] | outcome [8] | outcome [9]
